Bioassay records deposited in PubChem by National Center for Advancing Translational Sciences (NCATS).
MCF10A rereplic: DNA re-replication induction in MCF 10a cells; MCF 10A DNA re-replication, Hoechst nuclear intensity, 48 h; Potency, µM (doses to about 46.1 µM), for the others: at the highest dose activity, positive = re-replication, actives largely listed as activators; 2.9% of 350,000 active; AID 624296; note: potency is the fitted concentration of half-maximal effect; % of control where 0% means no effect; nearly all actives have a fitted effect of over 50% in size
KB-V1 MDR tox: KB-V1 MDR subline cytotoxicity | KB-V1 MDR cells viability, CellTiter-Glo, 72 h | 3.4% of 400,000 active | AID 1347076 | Potency, µM (top dose mostly 46.1 µM), most hits filed as cytotoxic; note: potency is the fitted concentration of half-maximal effect; % is set by controls: 0 for no effect and ±100 for the full control effect; nearly all actives have a fitted effect of over 60% in size
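In this primary screen, KB-V1 cells overexpressing P-gp are incubated with library compounds (lowest to highest concentration) for 72 h at 37 degrees C before a luminescent ATP viability read.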
KB-3-1 cytotox: KB-3-1 parental cell cytotoxicity; KB-3-1 viability, CellTiter-Glo ATP luminescence, 72 h; Potency, µM (doses to about 46.1 µM), hits mostly cytotoxic; 1.4% of 400,000 active; AID 1347075; note: potency is the fitted concentration of half-maximal effect; % is set by controls: 0 for no effect and ±100 for the full control effect; nearly all actives have a fitted effect of over 60% in size
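Cells are dispensed, compounds pinned in, plates held at 37 °C for 72 h, then CellTiter-Glo is added and luminescence read after 10 minutes. Cell line: parental KB-3-1 in phenol-red-free DMEM, 10% FBS.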
IL1B secr inh: blocks inflammasome-driven IL-1 beta release. THP-1 LPS/ATP IL-1B secretion, AlphaLISA, 16 h; hits give low values. activity change, % at 57.5 µM. 4.7% of 360,000 active. AID 743279; in the data active = activity change below about -50%; inconclusive = mostly about -30% to -49%; note: % is set by controls: 0 for no effect and ±100 for the full control effect
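THP-1 cells pretreated 1 hr with compounds (up to 57.5 uM final), then stimulated with LPS (250 ng/mL final) plus ATP (1.25 mM final); secreted IL-1B measured by AlphaLISA after 16 hr, decreased signal indicating inhibition.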
SW480 rerep: DNA re-replication induction in SW480 cells; SW480 DNA re-replication, Hoechst DNA content imaging, 48 h; 1.8% of 340,000 active; Potency, µM (doses to about 46.1 µM), for inactives: top-dose re-replication activation, actives largely listed as activators; note: potency is the fitted concentration of half-maximal effect; % of control where 0% means no effect; nearly all actives have a fitted effect of over 55% in size
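250 cells/well; 23 nL cpd via pin tool; 48 hr, 37 C, 5% CO2; Hoechst 40 min; imager read of total nuclear intensity, ex 405/em 500-530 nm.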
The depositor's hits bear a star; i = inactive; u = inconclusive; x = no result shown; [ ] = dose if it differs, or a comment. A selection: hits, their analogues and other compounds. The true share with any hit is near 9.9%. Unless noted, calls come from the whole dose curve; as a rule, active = well fitted curve in the direction sought with a large enough effect; inconclusive = small, poorly fitted or top-dose-only effect, or another doubt; inactive = no such curve, though single readings can be large; an effect the other way counts as inactive or inconclusive.

SMILES	MCF10A rereplic	KB-V1 MDR tox	KB-3-1 cytotox	IL1B secr inh	SW480 rerep
NC(=S)NN=C1c2ccccc2-c2ccccc21	-1%	i	i	-15	-19%
Clc1cccc(-c2ccc(CNCCSc3nnnn3-c3ccccc3)o2)c1	x	i	i	x	x
COCc1cc(/C=N\NC(=O)Cc2ccc(OC)cc2)ccc1OC	-3%	23µM*	i	-6	3%
CCOC(=O)C1=C(CCl)NC(=O)NC1c1ccc2c(c1)OCO2 (stereo not drawn)	u	i	u	-100*	u
CSCCC(=O)N(C)CC1CCN(CCc2cccc(C(F)(F)F)c2)CC1	11%	i	i	-13	u
CC1=C(C(=O)N2CCCCCC2)CC(CC(=O)NC2CCCC2)C(=O)N1CCC1=CCCCC1 (stereo not drawn)	x	u	i	-13	x
Cc1c(C(=O)Nc2nccs2)oc2ccc(Br)cc12	u	8.2µM*	5.8µM*	25	10%
CN1c2ccccc2C(C)(C)C12C=Cc1cc(O)ccc1O2 (stereo not drawn)	-10%	u	i	-74*	22%
COc1ccc(-c2c(-c3ccccc3OC)oc3ccccc23)cn1	16µM*	i	i	16	-4%
Cc1ccc(-n2c(C(C)C)nc3oc4ccccc4c(=O)c3c2=O)cc1	0%	i	i	4	-22%
CCCCCCCCNC(=S)NCCN1CCCCC1	12µM*	u	i	-62*	u
O=C(C[C@H]1C[C@H](C(=O)N2CCCCC2)[C@@]2(CCc3ccccc3)c3[nH]c4cc(-c5ccco5)ccc4c3CCN2C1=O)NCCN1CCOCC1	23µM*	u	18µM*	-58*	u
COc1ccc(CNCCSc2nnnn2-c2ccccc2)c(OC)c1	x	i	i	x	x
CCn1nnc(NC(=O)COc2cc(C)ccc2C(C)C)n1	4%	15µM*	i	11	-4%
Cc1ccc(C)c(CN2C(=O)CSc3ccc(C(=O)NCCN4CCOCC4)cc32)c1	0%	i	i	-4	0%
COc1cccc(-n2c(SCC(=O)NCc3cccs3)nc3ccccc3c2=O)c1	u	i	i	3	20%
Cc1cccc2sc(N(CCN3CCOCC3)C(=O)CCS(=O)(=O)c3ccccc3)nc12	u	i	i	-98*	u
Cc1cc(C)nc(NC2=NCC(=O)N2c2cccc(Cl)c2)n1	16%	21µM*	i	-6	-4%
O=C1C=CC(=O)C(C2=C3C(=O)N(CCc4ccccc4)CC(=O)N3CCC2)=C1	7.3µM*	i	i	u	u
COc1ccc(N2CCN(C(CNC(=O)C(=O)NCCc3ccccc3)c3cccnc3)CC2)cc1 (stereo not drawn)	x	i	i	x	x
CC1(C(=O)Nc2ccc3c(c2)OCCO3)CCN1Cc1ccc2ccccc2c1 (stereo not drawn)	x	21µM*	u	-21	x
CCOC(=O)Cn1c(=O)n(C2CCCCC2)c2nc(-c3c(F)cccc3Cl)nc(C(N)=O)c21	x	18µM*	u	x	x
O=S(=O)(c1cccs1)N1CCN(CC(O)COc2cccc(Br)c2)CC1 (stereo not drawn)	14%	15µM*	u	-9	u
Cc1cccc2c(N=O)c(O)n(CCc3ccccc3)c12	4%	i	i	-30	23%
NS(=O)(=O)c1ccc(N/N=C/c2ccncc2)cc1	-35%	u	i	0	6%
CCOc1ccc(NC(=S)NC(=O)/C=C/c2ccc(OC)c(OC)c2)c([N+](=O)[O-])c1	16%	u	i	-14	-2%
Cc1ccc(N=Nc2ccc(O)c3ncccc23)cc1C	8%	i	u	103	u
O=C(NC(=S)Nc1ccc(CN2CCCCC2)cc1)c1ccco1	u	i	i	-5	9%
